Data on 40 compounds can be found in PubChem BioAssay (Tox21).

Results filed as inconclusive are left out. Entries that show only a call come without a potency. Calls of active or inactive are those of the source. Calls follow the shape of the dose curve; as a rule, active = well fitted cell-killing curve with a large enough effect in the repeat runs; inconclusive = weak or mixed curves, or effect the other way; inactive = flat fitted curve, though single readings scatter.

This assay is described as follows: qHTS assay to identify small molecule agonists of the TGF-beta/Smad signaling pathway - cell viability counter screen (AID 1346829). Also: top concentration of the series differs between compounds; nearly all actives have a fitted effect of over 45% in size. The note with it: SBE-bla HEK293T viability, CellTiter-Glo luminescence, 5 h; series mostly up to 76.8 µM. An excerpt: National Center for Advancing Translational Sciences [NCATS]
NIH Chemical Genomics Center [NCGC]
U.S. Environmental Protection Agency [EPA]
National Institutes of Environmental Health Sciences [NIEHS]
National Toxicology Program [NTP]
U.S. Food and Drug Administration [FDA]
Transforming growth factor beta (TGF-beta) superfamily consists of a large number of structurally related dimeric proteins that act as hormones or local mediators in regulating a wide range of biological functions. This superfamily includes TGF-betas themselves, the bone morphogenetic proteins (BMPs) and the activins. These ligands induce oligomerization of serine/threonine receptor kinases and phosphorylate the cytoplasmic signaling molecules of Smad protein family. CellSensor SBE-bla HEK 293T cell line (Life Technologies, Carlsbad, CA), responsive to TGF-beta was used to screen Tox21 10K compound library for identification of agonists/antagonists of the Smad signaling pathway. This cell line contains a beta-lactamase reporter gene under control of the Smad binding element (SBE) stably integrated into HEK 293T cells. Also cytotoxicity of the compounds was tested in parallel by measuring the cell viability using CellTiter-Glo assay system in the same wells.
Tox21 Assay Protocol Summary:
SBE-bla HEK 293T cells were dispensed at 4,000/well in 6 uL of assay medium into black wall/clear-bottom 1536-well plates using a Multidrop Combi (ThermoFisher Scientific, Waltham, MA) dispenser. After the assay plates were incubated at 37 C and 5% CO2 for an overnight, 23 nL of compounds dissolved in DMSO, positive controls or DMSO only was transferred to the assay plate by a Pintool station (Kalypsys, San Diego, CA). The assay plates were incubated at 37 C and 5% CO2 for 5 hr. One uL of LiveBLAzer B/G FRET substrate (Life Technologies) was added using a Flying Reagent Dispenser (FRD, Aurora Discovery, San Diego, CA) and the plates were incubated at room temperature for 2 hr. Fluorescence intensity (405 nm excitation, 460 nm and 530 nm emissions) was measured using an Envision plate reader (PerkinElmer, Shelton, CT). For cytotoxicity read, 4 uL of CellTiter-Glo reagent (Promega Corporation, Madison, WI) was added to each well of the assay plates using FRD. After 30min incubation at room temperature, the luminescence intensity was measured using ViewLux plate reader (PerkinElmer).
Take `CCN1CCCC1=O`: the Potency result was “inactive”.
Turning to `O=C1OC(c2ccc(O)cc2)(c2ccc(O)cc2)c2ccccc21`, the Potency result is “inactive”.
As for `CCCCNC(=O)NS(=O)(=O)c1ccc(N)cc1`, the entry is “inactive”; as for `Cc1cccc(Nc2cc(Cl)nc(SCC(=O)O)n2)c1C`, “inactive”; as for `CC(C)(C)NCC(O)c1ccc(O)c(CO)c1` (stereo not given), “inactive”.
`O=c1cc[nH]c(=O)[nH]1`: the Potency result is “inactive”.
The value for `Cn1cnc2c1c(=O)[nH]c(=O)n2C` was “inactive”; that for `Cc1cnc(NC(=O)C2=C(O)c3ccccc3S(=O)(=O)N2C)s1` was “inactive”; that for `CC(C)CC(C)CC(O)CC(C)C` (stereo not given) was “inactive”.
Take `C#C[C@]1(O)CC[C@H]2[C@@H]3CCC4=CC(=O)CC[C@@H]4[C@H]3CC[C@@]21CC`: the Potency result was “inactive”.
As for `CC(O)COc1ccccc1` (stereo not given), the Potency entry was “inactive”.
For the compound `NC(=O)N/N=C/c1ccc([N+](=O)[O-])o1`, the Potency result is “inactive”.
With `CCCCCCCCOc1ccc(C(=O)c2ccccc2)c(O)c1`, the Potency result is “inactive”.
Regarding `Cc1c(N(C)C)c(=O)n(-c2ccccc2)n1C`, the Potency entry was “inactive”.
With `CC(=O)c1ccc(S(=O)(=O)NC(=O)NC2CCCCC2)cc1`, the Potency result is “inactive”.
The value for `N[C@@H](Cc1c[nH]c2ccc(O)cc12)C(=O)O` was “inactive”.
As for `O=C(O)CCCCC1CCSS1` (stereo not given), the Potency result is “inactive”.
Consider `CO[C@H]1C=CO[C@@]2(C)Oc3c(C)c(O)c4c(O)c(c(/C=N/N5CCN(C)CC5)c(O)c4c3C2=O)NC(=O)/C(C)=C\C=C[C@H](C)[C@H](O)[C@@H](C)[C@@H](O)[C@@H](C)[C@H](OC(C)=O)[C@@H]1C`, for which the Potency result is “inactive”.
As for `NC(=O)OCC(COC(N)=O)c1ccccc1`, the Potency result is “inactive”.
In the case of `CCCCOC(=O)CCCCCCCCC(=O)OCCCC`, the Potency result was “inactive”.
Consider `COC(=O)C1CCC(C(=O)OC)CC1` (stereo not given), for which the Potency result was “inactive”.
As for `CC1=NN(c2ccccc2)C(=O)C1`, the entry is “inactive”; as for `OC[C@@H](O)[C@@H](O)[C@H](O)[C@H](O)CO`, “inactive”.
As for `Nc1cccc(N)c1`, the entry is “inactive”; as for `NC(=O)NO`, “inactive”.
Consider `NCCNc1cccc2ccccc12`, for which the Potency entry is “inactive”.
In the case of `COc1cc(O)c(C(=O)c2ccccc2)cc1S(=O)(=O)O`, the Potency result was “inactive”.
On to `CCOCCO`, for which the Potency result was “inactive”.
Take `C=CCOC(=O)CC(C)C`: the Potency entry is “inactive”.
The value for `O=C(O)Cc1cccc2ccccc12` was “inactive”; that for `CCCCCCCCCCCCCCCCCC(=O)OCC(O)CO` (stereo not given) was “inactive”; that for `CCN(CC)CCOC(=O)c1ccc(N)cc1` was “inactive”.
As for `O=[N+]([O-])c1ccc(O)cc1`, the entry is “inactive”; as for `Nc1ccc(N=Nc2ccccc2)c(N)n1`, “inactive”.
As for `N[C@@H](Cc1c[nH]c2ccccc12)C(=O)O`, the entry is “inactive”.
Take `C[C@]12C[C@H](O)[C@H]3[C@@H](CCC4=CC(=O)CC[C@@]43C)[C@@H]1CC[C@@H]2C(=O)CO`: the Potency result is “inactive”.
The value for `CC1=C(/C=C/C(C)=C/C=C/C(C)=C/C(=O)O)C(C)(C)CCC1` was “inactive”; that for `CCOC(=O)C(C)(C)Oc1ccc(Cl)cc1` was “inactive”; that for `COc1cc(C=O)ccc1O` was “inactive”.
Regarding `C1CNCCN1`, the Potency entry is “inactive”.
